Source: PubChem BioAssay
Compounds with a hit are over-represented: about 0.4% of the library has one in this group of screens.
CapD inh: CapD enzyme inhibition. purified CapD enzyme, fluorescence intensity read-out; stronger effect = lower value. z-score (concentration not given with the values). 140,000 compounds, 0.23% hits. AID 492967; in the data active means z-score mostly below about -2.9, no sharp cut-off; inactive means mostly above about -1.9
AID504770: growth inhibitors of E. coli YBA685 in a screen for V. cholerae RctB (chromosome II replication) inhibitors; z-score (test concentration not listed); 130,000 compounds, 0.27% hits; E. coli YBA685 rctB-dependent plasmid, OD600 growth, 3 h; stronger effect = lower value; AID 504770; in the data active means z-score below about -2, passing the limit was not always enough
Numbers stand for hits; n = inactive; x = not tested or not shown.

SMILES | CapD inh | AID504770
CCOC(=O)c1nccn1CC(=O)N(CC)c1cccc(C)c1 | n | n
CCc1ccc(NS(=O)(=O)c2ccc3[nH]cc(C(=O)N(CC)CC)c(=O)c3c2)cc1 | n | n
CC12CC[C@H]3[C@@H](CCC4(O)C[C@H](O)CCC34/C=N/NC(=O)c3cccnc3)C1(O)CCC2C1=CC(=O)OC1 (some centres not stated) | n | x
COc1ccc(Br)c(C(=O)Nn2c(-c3ccccc3F)nc3ccccc3c2=O)c1 | n | x
COc1ccc(CN(Cc2nc3ccccc3c(=O)[nH]2)C(=O)NCc2ccccc2)cc1 | x | -3.5
OC(c1ccccc1)(c1ccccc1)C(F)F | x | n
N=C(N)Sc1cn(Cc2ccccc2)c2ccccc12 | -4.8 | n
CCN(CC)c1ccc(/C=C(/C#N)C(=O)NC(C)C)o1 | x | -3.4
Nc1c(S(=O)(=O)c2ccc(Cl)cc2)cnc2cc(-c3ccccc3)nn12 | n | x
O=C(Nc1ccc(Cl)cc1)c1ccc(CSC2=NCCS2)cc1 | n | n
CC(NC(=O)C1=NN(C2CCS(=O)(=O)C2)C(=O)CC1)c1ccc(S(N)(=O)=O)cc1 (configuration not stated) | x | n
CCOC(=O)C1=C(C)N=c2s/c(=C\c3ccc(Br)cc3)c(=O)n2C1c1ccc2c(c1)OCO2 (configuration not stated) | n | x
O=C(Cc1csc(N2CCCC2=O)n1)Oc1ccc2c(c1)OCO2 | x | n
CCC1C/C(=C/c2ccco2)C(=O)/C(=C/c2ccco2)C1 (configuration not stated) | n | n
CCc1ccc(-n2c(=S)sc3c(=O)[nH]c(SCC(=O)O)nc32)cc1 | -4.3 | x
COc1ccccc1N(C(C)=O)S(=O)(=O)c1ccc(Cl)cc1 | -4.7 | n
O=c1cc(CSc2ncccn2)c2cc3c(cc2o1)CCC3 | x | n
CCN(CC)c1ccc(CNc2ccc3c(c2)ncn3C(C)(C)C)cc1 | -4.62 | n
COc1ccc(N(C(=O)c2ccncc2)S(=O)(=O)c2cccs2)cc1 | -8.5 | n
CC1CCN(CN2C(=O)C3(OCC(C)(c4ccccc4)CO3)c3ccccc32)CC1 (configuration not stated) | n | x
CN1CCc2c(C#N)c(N)n(N)c(=S)c2C1 | x | n
FC(F)(F)c1cccc(-n2cc(-c3ccccc3)c3c(NCCCN4CCOCC4)ncnc32)c1 | n | x
C=CCn1cnc2c1c(=O)n(C)c(=O)n2C | n | n
Cn1cc(Br)c(N2C(=O)C=CC2=O)n1 | n | -4.2
O=C(NCCCN1CCCC1)c1cc2cc3ccc(Cl)cc3nc2o1 | n | n
SMILES | CapD inh | AID504770
N#CC1=C(N)NC(=S)C(C(N)=O)C1c1ccccc1 (configuration not stated) | -4.49 | n
COc1ccccc1-n1c(C)nc(=O)c(-c2ccccc2)c1C | n | n
CCN1CCN(CCCNC(=O)c2cc3cc4ccc(Cl)cc4nc3o2)CC1 | n | -2.3
COc1ccc2nc(NCc3ccccc3)[nH]c2c1 | n | n
COc1ccc(NC(=O)CSc2nc(-c3cccs3)ccc2C#N)cc1 | n | x
COc1ccc2c(c1)CCc1c(C(=O)N3C(C)CCCC3C)noc1-2 (configuration not stated) | n | -3
NC(=O)N1C(=O)C=CC1=O | x | -8.5
O=C(O)c1ccccc1N=Nc1c(O)[nH]c2ccccc12 | x | n
CCN(CC)C(=O)Oc1cc(COC)nc(-c2ccccc2)n1 | n | -3
COC(=O)/C(C#N)=C/c1ccccc1C | -4.3 | n
N#CC1(C#N)[C@H](C(N)=O)[C@H]1c1ccccc1 | n | n
C#CCSc1nnc2n(CC)c(=O)c3c(n12)-c1ccccc1CC31CCCCC1 | n | n
CCCCCCC#CCCOC(=O)N1CCN(Cc2cc(OC)c(OC)cc2Br)CC1 | n | x
Cc1cc(N2CCOCC2)nc(SCC(=O)NCc2ccco2)n1 | x | n
O=C(/C=C/c1cccs1)NCCC1=CCCCC1 | n | n
CC(Sc1nnc2c(Cl)cc(Cl)cn12)c1nnc(-c2cccs2)o1 (configuration not stated) | x | n
COC(=O)N/N=C1\CC2CCC1(C)C2(C)C (configuration not stated) | n | n
O=C(CNc1ccccc1C(=O)O)c1ccccc1 | n | x
C=CCn1c(=S)[nH]c2scc(-c3ccccc3Cl)c2c1=O | n | x
O=C1NCCC/C1=N/Nc1ccccc1 | -3.9 | n
CCN(CC)c1ccc(NC(=S)Nc2ccc(S(N)(=O)=O)cc2)cc1 | n | n
CC(C)(C)c1ccc(-c2cc3ncc(-c4ccccc4)c(N)n3n2)cc1 | n | -2.3
CCc1ccc(NS(=O)(=O)c2ccc3[nH]cc(C(=O)N4CCCC4)c(=O)c3c2)cc1 | -5.9 | n
COC(=O)c1cc(C2CC2)nc2c1c(C)nn2-c1ccccc1 | n | n
O=C(NCc1ccccc1)N1CCCCC1 | n | n
C=CCn1c(SCC(=O)NC(=O)C2COc3ccccc3O2)nnc1-c1ccccc1 (configuration not stated) | x | n
